Source: paper PMC11006913
Substitutions are numbered along the chain they refer to.

Assays:
Assay in all cases: PBM; 200 nM protein, PBS
Details in all cases: dsDNA, one strand shown
HOXB9 [1] = biological target: HOXB9 (Homo sapiens, UniProt P17482 171-250, T197M)
HOXC9 [2] = biological target: HOXC9 (Homo sapiens, UniProt P31274 178-260, K195R)
VENTX = biological target: T1, VENTX (Homo sapiens, UniProt O95231 78-163)
T1 sequence: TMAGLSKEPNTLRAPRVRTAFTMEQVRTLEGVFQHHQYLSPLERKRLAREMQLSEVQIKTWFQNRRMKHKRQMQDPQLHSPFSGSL

HOXA7 [3] = biological target: HOXA7 (Homo sapiens, UniProt P31268 116-202)
HOXA7 (Homo sapiens, UniProt P31268 116-202), sequence (P31268 116-202): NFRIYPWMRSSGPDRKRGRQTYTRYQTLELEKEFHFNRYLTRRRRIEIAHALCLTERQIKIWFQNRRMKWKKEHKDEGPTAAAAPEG

HOXC10 [4] = biological target: HOXC10 (Homo sapiens, UniProt Q9NYD6 254-340)
HOXC10 (Homo sapiens, UniProt Q9NYD6 254-340), sequence (Q9NYD6 254-340): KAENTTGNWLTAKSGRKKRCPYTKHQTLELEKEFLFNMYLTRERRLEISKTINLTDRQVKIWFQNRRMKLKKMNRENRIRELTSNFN

PAX4 [5] = biological target: T2, PAX4 (Homo sapiens, UniProt O43316 9-242, R200K)
T2 sequence: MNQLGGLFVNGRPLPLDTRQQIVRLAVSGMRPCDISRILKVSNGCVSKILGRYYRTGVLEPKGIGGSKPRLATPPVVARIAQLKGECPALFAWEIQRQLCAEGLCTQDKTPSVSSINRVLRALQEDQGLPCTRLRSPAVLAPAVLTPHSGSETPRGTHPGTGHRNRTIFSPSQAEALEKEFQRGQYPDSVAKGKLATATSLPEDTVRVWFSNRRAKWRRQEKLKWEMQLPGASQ

PAX4 [6] = biological target: T3, PAX4 (Homo sapiens, UniProt O43316 9-242)
T3 sequence: T2 sequence with K192R

HOXB9 [7] = biological target: HOXB9 (Homo sapiens, UniProt P17482 171-250)
HOXB9 (Homo sapiens, UniProt P17482 171-250), sequence (P17482 171-250): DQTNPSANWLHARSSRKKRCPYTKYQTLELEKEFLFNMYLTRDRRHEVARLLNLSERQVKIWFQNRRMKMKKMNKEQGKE

HOXC9 [8] = biological target: HOXC9 (Homo sapiens, UniProt P31274 178-260)
HOXC9 (Homo sapiens, UniProt P31274 178-260), sequence (P31274 178-260): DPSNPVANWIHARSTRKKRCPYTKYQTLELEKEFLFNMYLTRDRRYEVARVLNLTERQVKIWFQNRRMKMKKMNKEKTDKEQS

HOXC9 [9] = biological target: HOXC9 (Homo sapiens, UniProt P31274 178-260, R193K)
HOXC9 (Homo sapiens, UniProt P31274 178-260, R193K), sequence (P31274 178-260 R193K): as the sequence (P31274 178-260) above, with R16K counted along it

HOXA2 [10] = biological target: HOXA2 (Homo sapiens, UniProt O43364 129-215, R185K)
HOXA2 (Homo sapiens, UniProt O43364 129-215, R185K), sequence (O43364 129-215 R185K): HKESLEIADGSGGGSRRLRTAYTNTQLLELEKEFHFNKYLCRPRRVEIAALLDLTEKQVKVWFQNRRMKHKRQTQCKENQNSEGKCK

HOXC10 [11] = biological target: HOXC10 (Homo sapiens, UniProt Q9NYD6 254-340, K271E)
HOXC10 (Homo sapiens, UniProt Q9NYD6 254-340, K271E), sequence (Q9NYD6 254-340 K271E): as the sequence (Q9NYD6 254-340) above, with K18E counted along it

VAX1 = VAX1 (Homo sapiens, UniProt Q5SQQ9 86-172)
VAX1, sequence (Q5SQQ9 86-172): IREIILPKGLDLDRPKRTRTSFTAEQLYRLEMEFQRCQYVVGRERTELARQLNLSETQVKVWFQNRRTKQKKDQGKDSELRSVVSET

HOXB9 [12] = biological target: HOXB9 (Homo sapiens, UniProt P17482 171-250, R186Q)
HOXB9 (Homo sapiens, UniProt P17482 171-250, R186Q), sequence (P17482 171-250 R186Q): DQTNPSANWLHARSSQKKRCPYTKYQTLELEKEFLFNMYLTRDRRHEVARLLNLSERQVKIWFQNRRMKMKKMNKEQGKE

HOXC9 [13] = biological target: HOXC9 (Homo sapiens, UniProt P31274 178-260, R222W)
HOXC9 (Homo sapiens, UniProt P31274 178-260, R222W), sequence (P31274 178-260 R222W): as the sequence (P31274 178-260) above, with R45W counted along it

PAX4 [14] = biological target: T4, PAX4 (Homo sapiens, UniProt O43316 9-242, R227W)
T4 sequence: T2 sequence with K192R, R219W

HOXA2 [15] = biological target: HOXA2 (Homo sapiens, UniProt O43364 129-215, Y150S)
HOXA2 (Homo sapiens, UniProt O43364 129-215, Y150S), sequence (O43364 129-215 Y150S): as the sequence (O43364 129-215 R185K) above, with Y22S, K57R counted along it

HOXA7 [16] = biological target: HOXA7 (Homo sapiens, UniProt P31268 116-202, W177C)
HOXA7 (Homo sapiens, UniProt P31268 116-202, W177C), sequence (P31268 116-202 W177C): as the sequence (P31268 116-202) above, with W62C counted along it

HOXA2 [17] = biological target: HOXA2 (Homo sapiens, UniProt O43364 129-215)
HOXA2 (Homo sapiens, UniProt O43364 129-215), sequence (O43364 129-215): as the sequence (O43364 129-215 R185K) above, with K57R counted along it

HOXB6 = HOXB6 (Homo sapiens, UniProt P17509 132-218)
HOXB6, sequence (P17509 132-218): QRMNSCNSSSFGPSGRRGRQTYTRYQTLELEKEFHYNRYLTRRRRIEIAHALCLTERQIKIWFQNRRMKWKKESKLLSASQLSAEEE

HOXC9 (Homo sapiens, UniProt P31274 178-260, K195R), sequence (P31274 178-260 K195R): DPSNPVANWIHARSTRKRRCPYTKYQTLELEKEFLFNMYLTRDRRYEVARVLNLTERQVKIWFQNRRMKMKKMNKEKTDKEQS
HOXB9 (Homo sapiens, UniProt P17482 171-250, T197M), sequence (P17482 171-250 T197M): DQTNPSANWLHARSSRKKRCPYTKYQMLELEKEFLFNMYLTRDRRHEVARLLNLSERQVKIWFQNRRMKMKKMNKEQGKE

| Sequence | binding signal (HOXB9 [1]) | binding signal (HOXC9 [2]) | binding signal (VENTX) | binding signal (HOXA7 [3]) | binding signal (HOXC10 [4]) | binding signal (PAX4 [5]) | binding signal (PAX4 [6]) | binding signal (HOXB9 [7]) | binding signal (HOXC9 [8]) | binding signal (HOXC9 [9]) | binding signal (HOXA2 [10]) | binding signal (HOXC10 [11]) | binding signal (VAX1) | binding signal (HOXB9 [12]) | binding signal (HOXC9 [13]) | binding signal (PAX4 [14]) | binding signal (HOXA2 [15]) | binding signal (HOXA7 [16]) | binding signal (HOXA2 [17]) | binding signal (HOXB6) |
| --- | --- | --- | --- | --- | --- | --- | --- | --- | --- | --- | --- | --- | --- | --- | --- | --- | --- | --- | --- | --- |
| ATAATTAC | 10.5 upbm affinity estimate (log intensity, higher = more binding, comparable within an allelic series) | 13 upbm affinity estimate (log intensity, higher = more binding, comparable within an allelic series) | 12.5 upbm affinity estimate (log intensity, higher = more binding, comparable within an allelic series) | 12.2 upbm affinity estimate (log intensity, higher = more binding, comparable within an allelic series) | 12.4 upbm affinity estimate (log intensity, higher = more binding, comparable within an allelic series) | 11.8 upbm affinity estimate (log intensity, higher = more binding, comparable within an allelic series) | 12.3 upbm affinity estimate (log intensity, higher = more binding, comparable within an allelic series) | 12.1 upbm affinity estimate (log intensity, higher = more binding, comparable within an allelic series) | 13 upbm affinity estimate (log intensity, higher = more binding, comparable within an allelic series) | 12.9 upbm affinity estimate (log intensity, higher = more binding, comparable within an allelic series) | 13.9 upbm affinity estimate (log intensity, higher = more binding, comparable within an allelic series) | 12.4 upbm affinity estimate (log intensity, higher = more binding, comparable within an allelic series) | 13.4 upbm affinity estimate (log intensity, higher = more binding, comparable within an allelic series) | 11.9 upbm affinity estimate (log intensity, higher = more binding, comparable within an allelic series) | 11.1 upbm affinity estimate (log intensity, higher = more binding, comparable within an allelic series) | 11.2 upbm affinity estimate (log intensity, higher = more binding, comparable within an allelic series) | 11.1 upbm affinity estimate (log intensity, higher = more binding, comparable within an allelic series) | 9.02 upbm affinity estimate (log intensity, higher = more binding, comparable within an allelic series) | 13.1 upbm affinity estimate (log intensity, higher = more binding, comparable within an allelic series) | 12.6 upbm affinity estimate (log intensity, higher = more binding, comparable within an allelic series) |
| AGTAATTA | 10.6 upbm affinity estimate (log intensity, higher = more binding, comparable within an allelic series) | 13.1 upbm affinity estimate (log intensity, higher = more binding, comparable within an allelic series) | 13 upbm affinity estimate (log intensity, higher = more binding, comparable within an allelic series) | 12.3 upbm affinity estimate (log intensity, higher = more binding, comparable within an allelic series) | 12.3 upbm affinity estimate (log intensity, higher = more binding, comparable within an allelic series) | 11.9 upbm affinity estimate (log intensity, higher = more binding, comparable within an allelic series) | 12.5 upbm affinity estimate (log intensity, higher = more binding, comparable within an allelic series) | 12.3 upbm affinity estimate (log intensity, higher = more binding, comparable within an allelic series) | 13 upbm affinity estimate (log intensity, higher = more binding, comparable within an allelic series) | 13 upbm affinity estimate (log intensity, higher = more binding, comparable within an allelic series) | 14 upbm affinity estimate (log intensity, higher = more binding, comparable within an allelic series) | 12.5 upbm affinity estimate (log intensity, higher = more binding, comparable within an allelic series) | 13.8 upbm affinity estimate (log intensity, higher = more binding, comparable within an allelic series) | 12.1 upbm affinity estimate (log intensity, higher = more binding, comparable within an allelic series) | 11.1 upbm affinity estimate (log intensity, higher = more binding, comparable within an allelic series) | 11.1 upbm affinity estimate (log intensity, higher = more binding, comparable within an allelic series) | 11.1 upbm affinity estimate (log intensity, higher = more binding, comparable within an allelic series) | 8.88 upbm affinity estimate (log intensity, higher = more binding, comparable within an allelic series) | 13.3 upbm affinity estimate (log intensity, higher = more binding, comparable within an allelic series) | 12.7 upbm affinity estimate (log intensity, higher = more binding, comparable within an allelic series) |
| GTAATTAA | 10.6 upbm affinity estimate (log intensity, higher = more binding, comparable within an allelic series) | 13.3 upbm affinity estimate (log intensity, higher = more binding, comparable within an allelic series) | 13 upbm affinity estimate (log intensity, higher = more binding, comparable within an allelic series) | 12.5 upbm affinity estimate (log intensity, higher = more binding, comparable within an allelic series) | 12.7 upbm affinity estimate (log intensity, higher = more binding, comparable within an allelic series) | 12 upbm affinity estimate (log intensity, higher = more binding, comparable within an allelic series) | 12.6 upbm affinity estimate (log intensity, higher = more binding, comparable within an allelic series) | 12.6 upbm affinity estimate (log intensity, higher = more binding, comparable within an allelic series) | 13.2 upbm affinity estimate (log intensity, higher = more binding, comparable within an allelic series) | 13.2 upbm affinity estimate (log intensity, higher = more binding, comparable within an allelic series) | 13.9 upbm affinity estimate (log intensity, higher = more binding, comparable within an allelic series) | 12.9 upbm affinity estimate (log intensity, higher = more binding, comparable within an allelic series) | 13.8 upbm affinity estimate (log intensity, higher = more binding, comparable within an allelic series) | 12.4 upbm affinity estimate (log intensity, higher = more binding, comparable within an allelic series) | 11.3 upbm affinity estimate (log intensity, higher = more binding, comparable within an allelic series) | 11.2 upbm affinity estimate (log intensity, higher = more binding, comparable within an allelic series) | 11.1 upbm affinity estimate (log intensity, higher = more binding, comparable within an allelic series) | 9.01 upbm affinity estimate (log intensity, higher = more binding, comparable within an allelic series) | 13.2 upbm affinity estimate (log intensity, higher = more binding, comparable within an allelic series) | 12.9 upbm affinity estimate (log intensity, higher = more binding, comparable within an allelic series) |
| ATAATTAA | 10.3 upbm affinity estimate (log intensity, higher = more binding, comparable within an allelic series) | 12.9 upbm affinity estimate (log intensity, higher = more binding, comparable within an allelic series) | 12.5 upbm affinity estimate (log intensity, higher = more binding, comparable within an allelic series) | 12.1 upbm affinity estimate (log intensity, higher = more binding, comparable within an allelic series) | 12.5 upbm affinity estimate (log intensity, higher = more binding, comparable within an allelic series) | 11.9 upbm affinity estimate (log intensity, higher = more binding, comparable within an allelic series) | 12.4 upbm affinity estimate (log intensity, higher = more binding, comparable within an allelic series) | 12.1 upbm affinity estimate (log intensity, higher = more binding, comparable within an allelic series) | 12.9 upbm affinity estimate (log intensity, higher = more binding, comparable within an allelic series) | 12.8 upbm affinity estimate (log intensity, higher = more binding, comparable within an allelic series) | 13.7 upbm affinity estimate (log intensity, higher = more binding, comparable within an allelic series) | 12.3 upbm affinity estimate (log intensity, higher = more binding, comparable within an allelic series) | 13.5 upbm affinity estimate (log intensity, higher = more binding, comparable within an allelic series) | 11.9 upbm affinity estimate (log intensity, higher = more binding, comparable within an allelic series) | 11.2 upbm affinity estimate (log intensity, higher = more binding, comparable within an allelic series) | 11.2 upbm affinity estimate (log intensity, higher = more binding, comparable within an allelic series) | 11 upbm affinity estimate (log intensity, higher = more binding, comparable within an allelic series) | 8.99 upbm affinity estimate (log intensity, higher = more binding, comparable within an allelic series) | 13 upbm affinity estimate (log intensity, higher = more binding, comparable within an allelic series) | 12.4 upbm affinity estimate (log intensity, higher = more binding, comparable within an allelic series) |
| AATTAATG | 10.2 upbm affinity estimate (log intensity, higher = more binding, comparable within an allelic series) | 12.8 upbm affinity estimate (log intensity, higher = more binding, comparable within an allelic series) | 12.5 upbm affinity estimate (log intensity, higher = more binding, comparable within an allelic series) | 11.9 upbm affinity estimate (log intensity, higher = more binding, comparable within an allelic series) | 12.2 upbm affinity estimate (log intensity, higher = more binding, comparable within an allelic series) | 11.9 upbm affinity estimate (log intensity, higher = more binding, comparable within an allelic series) | 12.5 upbm affinity estimate (log intensity, higher = more binding, comparable within an allelic series) | 12.1 upbm affinity estimate (log intensity, higher = more binding, comparable within an allelic series) | 12.8 upbm affinity estimate (log intensity, higher = more binding, comparable within an allelic series) | 12.8 upbm affinity estimate (log intensity, higher = more binding, comparable within an allelic series) | 13.5 upbm affinity estimate (log intensity, higher = more binding, comparable within an allelic series) | 12 upbm affinity estimate (log intensity, higher = more binding, comparable within an allelic series) | 13.1 upbm affinity estimate (log intensity, higher = more binding, comparable within an allelic series) | 11.8 upbm affinity estimate (log intensity, higher = more binding, comparable within an allelic series) | 11 upbm affinity estimate (log intensity, higher = more binding, comparable within an allelic series) | 11.1 upbm affinity estimate (log intensity, higher = more binding, comparable within an allelic series) | 11 upbm affinity estimate (log intensity, higher = more binding, comparable within an allelic series) | 8.87 upbm affinity estimate (log intensity, higher = more binding, comparable within an allelic series) | 12.5 upbm affinity estimate (log intensity, higher = more binding, comparable within an allelic series) | 12.2 upbm affinity estimate (log intensity, higher = more binding, comparable within an allelic series) |
| GGTAATTA | 10.6 upbm affinity estimate (log intensity, higher = more binding, comparable within an allelic series) | 13.2 upbm affinity estimate (log intensity, higher = more binding, comparable within an allelic series) | 13.2 upbm affinity estimate (log intensity, higher = more binding, comparable within an allelic series) | 12.6 upbm affinity estimate (log intensity, higher = more binding, comparable within an allelic series) | 12.5 upbm affinity estimate (log intensity, higher = more binding, comparable within an allelic series) | 12 upbm affinity estimate (log intensity, higher = more binding, comparable within an allelic series) | 12.5 upbm affinity estimate (log intensity, higher = more binding, comparable within an allelic series) | 12.3 upbm affinity estimate (log intensity, higher = more binding, comparable within an allelic series) | 13.1 upbm affinity estimate (log intensity, higher = more binding, comparable within an allelic series) | 13.1 upbm affinity estimate (log intensity, higher = more binding, comparable within an allelic series) | 14.1 upbm affinity estimate (log intensity, higher = more binding, comparable within an allelic series) | 12.7 upbm affinity estimate (log intensity, higher = more binding, comparable within an allelic series) | 14.1 upbm affinity estimate (log intensity, higher = more binding, comparable within an allelic series) | 12.2 upbm affinity estimate (log intensity, higher = more binding, comparable within an allelic series) | 11 upbm affinity estimate (log intensity, higher = more binding, comparable within an allelic series) | 11.1 upbm affinity estimate (log intensity, higher = more binding, comparable within an allelic series) | 11 upbm affinity estimate (log intensity, higher = more binding, comparable within an allelic series) | 9.03 upbm affinity estimate (log intensity, higher = more binding, comparable within an allelic series) | 13.4 upbm affinity estimate (log intensity, higher = more binding, comparable within an allelic series) | 12.9 upbm affinity estimate (log intensity, higher = more binding, comparable within an allelic series) |
